Screening data from PubChem BioAssay.
Luciferase inh – inhibitors of firefly (Photinus pyralis) luciferase; P08659; Potency, µM (highest dose often 115 µM), hits mostly inhibitors; purified P. pyralis luciferase, luminescence, biochemical; 76,000 compounds, 2.5% hits; further: nearly all actives have a fitted effect of over 65% in size
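Cell-free enzyme assay, 10nM P. pyralis luciferase, luciferin and ATP each at 10uM. Inhibition profiled over a 6-point titration, read as luminescence.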
NPR1 antag – human Npr1 receptor antagonism; Potency, µM (titrated, usually from 46.3 µM), actives largely listed as inhibitors; HEK293 hNpr1 GloSensor cGMP, ANP-stimulated luminescence; 76,000 compounds, 1.6% hits; calls by dose curve; further: nearly all actives have a fitted effect of over 60% in size
Target sequence (P16066 whole entry, looked up): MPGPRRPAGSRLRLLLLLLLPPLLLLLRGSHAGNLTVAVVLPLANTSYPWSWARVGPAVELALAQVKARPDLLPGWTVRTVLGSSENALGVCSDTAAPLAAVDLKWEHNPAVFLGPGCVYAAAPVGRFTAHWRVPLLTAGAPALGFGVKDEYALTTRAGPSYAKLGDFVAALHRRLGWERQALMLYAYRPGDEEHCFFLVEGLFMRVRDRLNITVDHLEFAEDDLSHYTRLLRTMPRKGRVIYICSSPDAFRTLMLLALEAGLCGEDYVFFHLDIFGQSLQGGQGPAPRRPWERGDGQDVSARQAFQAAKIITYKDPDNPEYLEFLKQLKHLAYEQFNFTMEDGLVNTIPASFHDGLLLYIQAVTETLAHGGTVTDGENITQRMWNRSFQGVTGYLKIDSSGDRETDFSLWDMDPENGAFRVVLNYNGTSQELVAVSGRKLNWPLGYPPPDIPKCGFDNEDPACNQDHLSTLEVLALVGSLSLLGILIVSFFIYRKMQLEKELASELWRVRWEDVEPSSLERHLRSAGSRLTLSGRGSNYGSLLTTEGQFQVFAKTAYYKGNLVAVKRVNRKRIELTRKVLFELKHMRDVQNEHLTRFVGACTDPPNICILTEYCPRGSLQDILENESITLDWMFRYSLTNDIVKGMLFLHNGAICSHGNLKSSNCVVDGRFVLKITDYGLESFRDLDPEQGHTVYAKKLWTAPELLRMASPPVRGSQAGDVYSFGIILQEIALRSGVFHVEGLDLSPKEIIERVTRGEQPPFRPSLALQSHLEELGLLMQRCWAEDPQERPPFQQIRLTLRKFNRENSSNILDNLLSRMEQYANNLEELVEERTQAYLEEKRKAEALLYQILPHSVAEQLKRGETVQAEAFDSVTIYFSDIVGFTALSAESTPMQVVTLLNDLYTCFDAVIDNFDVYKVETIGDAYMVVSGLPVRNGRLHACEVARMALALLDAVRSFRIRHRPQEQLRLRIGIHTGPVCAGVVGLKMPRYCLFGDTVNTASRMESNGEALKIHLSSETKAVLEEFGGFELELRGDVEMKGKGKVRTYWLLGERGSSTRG
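Compound pre-incubated 30 min at room temperature on GloSensor-loaded HEK293 cells stably carrying hNpr1 and the pGS-40F cGMP biosensor. Stimulation uses hNppA at 0.1 nM final; luminescence is taken at baseline and 20 min post-agonist.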
GPT2 inhibitor – blocks human glutamate pyruvate transaminase 2 | Q8TD30 | Recombinant GPT2, coupled pyruvate oxidase/HRP Amplex Red fluorescence | Potency, µM (titrated, usually from 57.7 µM), actives largely listed as inhibitors | 100,000 compounds, 0.25% hits | AID 1671188; further: nearly all actives have a fitted effect of over 60% in size
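Fluorescence read-out: pyruvate from GPT2 turnover coupled to pyruvate oxidase, HRP and Amplex Red (0.2mM ThPP, 0.2U/mL PO and HRP, 50uM Amplex final). Substrates 250uM a-KG, 2mM L-alanine; enzyme 10ng/uL; 30 min RT.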
HEK cytotox – kills HEK 293 cells; AID 1345083; 94,000 compounds, 6.6% hits; Potency, µM (doses to about 115 µM), actives largely listed as inhibitors; HEK 293 viability, ATP luminescence (CellTiter-Glo), 48-72 h; further: nearly all actives have a fitted effect of over 60% in size
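Cytotoxicity was scored by loss of ATP-coupled luminescence (CellTiter-Glo) in HEK 293 cells. Compound treatment ran 48 or 72 hr at 37 degree Celsius, 5% CO2, 95% humidity.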
3T3 cytotox – cytotoxic compounds in NIH 3T3 cells; NIH 3T3 viability, CellTiter-Glo ATP luminescence, 48-72 h; Potency, µM (series often up to 96.7 µM), actives largely listed as inhibitors; 94,000 compounds, 4.3% hits; further: nearly all actives have a fitted effect of over 55% in size
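First NIH 3T3 cells are plated at 400 cells/well; next compound is pinned in; then plates incubate 48 or 72 hr at 37 °C; finally CellTiter-Glo is added and luminescence read after 10 min.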
Large screens that a line does not name were inactive. Hits are enriched below; roughly 10% of the tested compounds scored in any of these assays. Unless noted, the call rests on the fitted dose curve; in most records, active means well fitted curve in the direction sought with a large enough effect; inconclusive means small, poorly fitted or top-dose-only effect, or another doubt; inactive means no such curve, though single readings can be large; an effect the other way counts as inactive or inconclusive.

CCC(=O)N1CCC(OC2CCN(Cc3cccnc3)CC2)CC1	none
COc1ccc2nc3n(c2c1)[C@@H](CNS(=O)(=O)c1ccc(F)cc1)COC3	3T3 cytotox inconclusive
FC(F)(F)c1ccc2nc([C@H]3CCN(C4CCCCC4)C3)[nH]c2c1	Luciferase inh 56µM, HEK cytotox inconclusive, 3T3 cytotox 89µM
COc1ccc2cc(C3CN(CCC(=O)NC(C)(C)C)CCO3)ccc2c1 (stereo not drawn)	Luciferase inh inconclusive, NPR1 antag inconclusive, HEK cytotox 44.7µM, 3T3 cytotox inconclusive
COCCNC(=O)C1CCCCN1Cc1ccc(-c2cccs2)cc1 (stereo not drawn)	HEK cytotox 40µM, 3T3 cytotox inconclusive (no result: Luciferase inh, NPR1 antag)
COc1cccc(NC(=O)c2ccc3c(c2)NC(C)(CNc2ccccc2)CO3)c1 (stereo not drawn)	Luciferase inh inconclusive, NPR1 antag inconclusive, HEK cytotox 40µM, 3T3 cytotox 28µM
COc1cccc(CN2CCOC3(CCN(Cc4ccc(OC)nc4)CC3)C2=O)c1	HEK cytotox inconclusive
COc1ccc(-c2ccccc2C(=O)NCC(F)(F)F)nn1	none (no result: Luciferase inh, NPR1 antag, GPT2 inhibitor)
COc1ccc(-n2nc3n(c2=O)CCN(Cc2ccccc2)C3)cc1	HEK cytotox inconclusive, 3T3 cytotox 8.9µM (no result: Luciferase inh, NPR1 antag)
O=C(NCc1ccc(F)cc1)N1CC(Oc2ccc(-c3noc(-c4ccccc4)n3)cc2)C1	Luciferase inh inconclusive, NPR1 antag 14µM, HEK cytotox inconclusive, 3T3 cytotox inconclusive
CC(C)C(=O)N1CCC2(CC1)OC(=O)N(Cc1ccccc1)C2(C)c1ccccc1 (stereo not drawn)	HEK cytotox inconclusive, 3T3 cytotox 10µM
Cc1ccc(Cn2c(C3CCN(C(=O)COc4cccc(C)c4)CC3)n[nH]c2=O)cc1	none
CN(Cc1cccc2cnccc12)C(=O)COc1ccc(Cl)cc1Cl	NPR1 antag inconclusive, HEK cytotox 45µM, 3T3 cytotox inconclusive
CCCN1C(=O)[C@@H]2[C@@H](CCN2C(=O)CSCC(=O)O)N(Cc2cccs2)C1=O	none
O=C1N(C2CCOCC2)C[C@H]2CN(Cc3ccc(C(F)(F)F)cc3)CCN12	NPR1 antag inconclusive, HEK cytotox inconclusive
O=C(NCc1ccccn1)C1CCN(C(=O)c2ncn3c2COC(c2ccc(Cl)cc2)C3)CC1 (stereo not drawn)	Luciferase inh 32µM
Cc1nc(C(=O)N2CCCC(CCc3cccc(C(F)(F)F)c3)C2)c(C)o1 (stereo not drawn)	HEK cytotox 25µM, 3T3 cytotox inconclusive
CN(C)CCNC(=O)c1ccc2c(c1)C1(CCCN(CC3CC3)C1)CN2C (stereo not drawn)	HEK cytotox inconclusive, 3T3 cytotox 89.1µM
CN(C)CCOCC1(C)COc2ccc(C(=O)NCc3cccc(F)c3)cc2N1 (stereo not drawn)	HEK cytotox inconclusive, 3T3 cytotox inconclusive
O=C(c1ccccc1F)N1CCCC2(CC(c3cccc(C(F)(F)F)c3)=NO2)C1 (stereo not drawn)	HEK cytotox inconclusive, 3T3 cytotox inconclusive
COC(=O)C1=C(C)N=C2SC=C(CC(=O)NCc3ccccc3)N2C1c1cccc(F)c1 (stereo not drawn)	HEK cytotox inconclusive, 3T3 cytotox inconclusive
Cc1noc2c(NCCc3ccccn3)cc(-c3ccccn3)nc12	HEK cytotox 56µM, 3T3 cytotox inconclusive
COc1ccc(C(=O)Nc2nc3c(s2)C[C@@H]2[C@](C)(CO)[C@H](O)CC[C@@]2(C)[C@@H]3CC(=O)N2CCC(C)CC2)cc1	HEK cytotox inconclusive, 3T3 cytotox 18µM
Cc1nc(N2CCC(NC(=O)c3ccccc3F)CC2)cc(C(F)(F)F)n1	none
COCC1CN(C)CC12CCN(C(=O)Cc1ccc(OC)c(Cl)c1)CC2 (stereo not drawn)	HEK cytotox 89µM
O=C(Cc1ccccc1F)N1CCC(Oc2cccc(F)c2)C1 (stereo not drawn)	HEK cytotox inconclusive (no result: Luciferase inh, NPR1 antag)
C=CCOC(=O)C1=C(C)N=C2SC=C(CC(=O)NCC(C)C)N2C1c1ccccc1Cl (stereo not drawn)	NPR1 antag inconclusive, HEK cytotox inconclusive
COc1ccc(C2Cn3cnc(-c4nc(-c5cccs5)no4)c3CO2)cc1 (stereo not drawn)	Luciferase inh 25.1µM, NPR1 antag inconclusive, HEK cytotox inconclusive, 3T3 cytotox inconclusive
